Data taken from PubChem BioAssay AID463187 (University of Pittsburgh Molecular Library Screening Center, 2010).
In all, about 220,000 compounds went through this assay and about 1,500 (0.68%) were called active. Only a selection was taken, and actives are over-represented in it overall. Unmarked numbers belong to inactive results.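 Rule for the calls: active = Hck-Nef kinase inhibition above about 50% (limit read from the data); inactive = inhibition below that limit.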

The compounds below were run against Tyrosine-protein kinase HCK (Homo sapiens) (UniProt P08631) (assay: inhibitors of Nef-activated human Hck kinase, primary screen, biochemical, Z-Lyte FRET, 384-well, Hck-YEEI (AID 463187;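 note: 0% = DMSO with Hck plus Nef and 100% = Hck alone without Nef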)). Details: Recombinant Hck-YEEI plus Nef, Z-Lyte FRET kinase assay; at 20 µM; hits give high values.
Tyrosine-protein kinase HCK (Homo sapiens), sequence (P08631 whole entry, looked up): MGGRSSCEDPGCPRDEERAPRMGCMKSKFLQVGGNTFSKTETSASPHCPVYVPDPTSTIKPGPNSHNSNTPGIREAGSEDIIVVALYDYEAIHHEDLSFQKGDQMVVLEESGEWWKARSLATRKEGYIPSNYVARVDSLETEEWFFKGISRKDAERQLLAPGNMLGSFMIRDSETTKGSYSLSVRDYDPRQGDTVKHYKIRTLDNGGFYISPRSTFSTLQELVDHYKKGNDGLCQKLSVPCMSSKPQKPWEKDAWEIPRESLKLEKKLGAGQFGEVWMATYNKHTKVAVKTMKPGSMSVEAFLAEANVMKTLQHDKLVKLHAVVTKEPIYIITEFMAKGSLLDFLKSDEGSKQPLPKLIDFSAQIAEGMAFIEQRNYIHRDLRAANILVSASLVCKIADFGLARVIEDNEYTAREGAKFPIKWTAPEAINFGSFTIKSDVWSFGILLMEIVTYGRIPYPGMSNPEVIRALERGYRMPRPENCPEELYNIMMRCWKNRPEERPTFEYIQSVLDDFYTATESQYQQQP

Q: Which inhibition does the source give for CCOc1ccc(N2C(=O)Nc3ccccc3C2(O)C(=O)NCc2ccco2)cc1 (stereo not given) here?
A: The inhibition was 20.7%.

Q: For O=C(NCc1ccco1)c1nn2cccnc2c1Cl, which inhibition is on record?
A: The inhibition was 20.7%.

Q: For COc1cccc(CNC(=O)CCC2CCCN(Cc3ccc(OC(F)F)cc3)C2)c1 (stereo not given), which inhibition is on record?
A: The inhibition was 52.7% (active).

Q: For Cc1cc(Br)ccc1SCC(=O)OCC(=O)NCc1ccc2c(c1)OCO2, which inhibition is on record?
A: Its inhibition is -1.74%.

Q: With Cc1ccc(C)c(NC(=S)NCC(c2cccnc2)N2CCOCC2)c1 (stereo not given) as the compound, how does the inhibition read?
A: Its inhibition is 0.595%.

Q: With O=C(O)/C=C/c1cn(Cc2ccccc2)nc1-c1cccs1 as the compound, how does the inhibition read?
A: Its inhibition is -1.06%.

Q: How did the inhibition turn out when O=[N+]([O-])c1ccc(F)cc1Oc1nc(-c2cccnc2)nc2ccccc12 was run?
A: Its inhibition is 13.2%.

Q: With C/C(CC(=O)Nc1ccc(C)cc1C)=N\NC(=O)C(C)C as the compound, how does the inhibition read?
A: Its inhibition is 14.7%.

Q: With CNc1ccc(SC#N)cc1 as the compound, how does the inhibition read?
A: Its inhibition is 33.3%.

Q: O=[N+]([O-])c1cc(Cl)cc(/C=N/NC(=S)Nc2cc(S(=O)(=O)N3CCOCC3)ccc2Cl)c1O was tested. Which inhibition did it give?
A: The inhibition was 68.6% (active).

Q: For Cc1ccc2cc(CCNC(=O)c3ccc4c(c3)OCO4)c(=O)[nH]c2c1, which inhibition is on record?
A: The inhibition was 0.571%.

Q: How did the inhibition turn out when CS(=O)(=O)N(CC(O)Cn1c2ccccc2c2ccccc21)c1cccc2ccccc12 (stereo not given) was run?
A: The inhibition was 0.481%.

Q: How did the inhibition turn out when CCN(CC)c1ccc2oc(=O)c(C)nc2c1 was run?
A: The inhibition was -14.5%.

Q: Which inhibition does the source give for O=C(OCC1O[C@@H](OC(=O)c2cc(O)c(O)c(O)c2)[C@@H](OC(=O)c2cc(O)c(O)c(O)c2)[C@@H](OC(=O)c2cc(O)c(O)c(O)c2)[C@@H]1OC(=O)c1cc(O)c(O)c(O)c1)c1cc(O)c(O)c(O)c1 (stereo not given in full) here?
A: Its inhibition is 97.6% (active).

Q: Which inhibition does the source give for COc1c(O)cc2oc(-c3ccc(O)c(O)c3)cc(=O)c2c1O here?
A: The inhibition was 97.3% (active).

Q: With C=C(C)COc1ccc(-c2n[nH]c(C)c2-c2ccccc2)c(O)c1 as the compound, how does the inhibition read?
A: The inhibition was -0.0537%.

Q: O=C(O)CCn1cc(/C=C/C(=O)c2ccc(Cl)cc2)c(-c2cccc(Br)c2)n1 was tested. Which inhibition did it give?
A: Its inhibition is 55% (active).

Q: With CC1CCCN(CCOCCOc2ccccc2-c2ccccc2)C1 (stereo not given) as the compound, how does the inhibition read?
A: The inhibition was 0.832%.

Q: Cc1cccn2c(=O)c3cc(C(=O)N4COCC4(C)C)n(C)c3nc12 was tested. Which inhibition did it give?
A: The inhibition was 11.2%.

Q: Which inhibition does the source give for CCOc1ccc(CCNC(=O)C2=C(C)C(=O)OC23CCC(C)CC3)cc1OCC (stereo not given) here?
A: Its inhibition is 25.3%.

Q: How did the inhibition turn out when COc1cc(NC(=O)COC(=O)CSc2ccc3ccccc3c2)c(C)cc1[N+](=O)[O-] was run?
A: The inhibition was 2.59%.

Q: For O=C(N/N=C/c1ccc([N+](=O)[O-])cc1)C(=O)N1CCCC1, which inhibition is on record?
A: The inhibition was 6.04%.

Q: OC(c1nnc(-c2ccccc2)o1)c1cccs1 (stereo not given) was tested. Which inhibition did it give?
A: Its inhibition is 52.9% (active).

Q: With Oc1c(Cl)cc(Cl)c(Cl)c1Cc1c(O)c(Cl)cc(Cl)c1Cl as the compound, how does the inhibition read?
A: Its inhibition is 58.4% (active).

Q: With COc1ccc(C(=O)n2nc(-c3ccc(Cl)cc3)nc2N)cc1OC as the compound, how does the inhibition read?
A: The inhibition was 81.4% (active).

Q: For Cc1cc(C)c2c(n1)nn1c(N3CCOCC3)cc(C)nc21, which inhibition is on record?
A: Its inhibition is 58.8% (active).

Q: With Cc1cccc(NS(=O)(=O)c2ccc(C)c(C(N)=O)c2)c1 as the compound, how does the inhibition read?
A: Its inhibition is -7.85%.

Q: How did the inhibition turn out when CCOC(=O)c1cc2n(c1N)-c1ccccc1C2=O was run?
A: Its inhibition is -1.56%.

Q: For Cc1c(NC(=O)/C=C/C(=O)O)cccc1[N+](=O)[O-], which inhibition is on record?
A: Its inhibition is 0.166%.

Q: For CCN(CC)CCn1c(N)c(S(=O)(=O)c2ccccc2)c2nc3ccccc3nc21, which inhibition is on record?
A: Its inhibition is 11.1%.

Q: How did the inhibition turn out when COC(=O)C1=C(C)Nc2ncnn2C1c1cccnc1 (stereo not given) was run?
A: The inhibition was 0.821%.

Q: How did the inhibition turn out when NC(=O)Nc1ccccc1C(=O)NCCc1ccccc1 was run?
A: Its inhibition is 1.58%.

Q: With C=CCn1c(=N)n(CC(O)COc2ccc(OC)cc2)c2ccccc21 (stereo not given) as the compound, how does the inhibition read?
A: The inhibition was 16%.

Q: With Cc1cc(/C=C2/C(=N)N3C(=NC2=O)SN=C3S(C)(=O)=O)c(C)n1-c1ccccc1 as the compound, how does the inhibition read?
A: Its inhibition is 0.408%.

Q: Cc1cccc(-[n+]2c(-c3cccc(Br)c3)[nH]c3nc4ccccc4nc32)c1 was tested. Which inhibition did it give?
A: The inhibition was 50.4% (active).

Q: For Cc1ccc(C)c(SCc2nc3sc(C(=O)O)c(C)c3c(=O)[nH]2)c1, which inhibition is on record?
A: Its inhibition is 30.6%.

Q: For CC(=O)Nc1ccc(OCCC[n+]2cccc(C(=O)[O-])c2)cc1, which inhibition is on record?
A: The inhibition was 12%.

Q: Cc1c(CCOC(=O)CC23CC4CC(CC(C)(C4)C2)C3)sc[n+]1Cc1ccc([N+](=O)[O-])cc1 was tested. Which inhibition did it give?
A: The inhibition was 6.69%.

Q: For COc1ccc(NC(=O)COc2ccc(C(=O)OCC(=O)N(C)C3CCS(=O)(=O)C3)cc2OC)cc1 (stereo not given), which inhibition is on record?
A: The inhibition was -34.5%.

Q: How did the inhibition turn out when COc1ccc2oc(=O)c(C(=O)N3CCCC3)cc2c1 was run?
A: Its inhibition is 22%.

Q: With COc1ccc(NC(=S)NCc2cccs2)c(OC)c1 as the compound, how does the inhibition read?
A: The inhibition was 0.854%.

Q: With COc1cccc(C2Nc3cccc4cccc(c34)N2)c1 as the compound, how does the inhibition read?
A: Its inhibition is 21.8%.

Q: With O=C(/C=C/c1ccc(F)cc1)Nc1cccc(S(=O)(=O)Nc2cccc(C(F)(F)F)c2)c1 as the compound, how does the inhibition read?
A: Its inhibition is 2.87%.

Q: Cc1ccc(C(=O)CS(C)(=O)=O)cc1 was tested. Which inhibition did it give?
A: Its inhibition is 1.08%.

Q: With CN(C)C(=S)Nc1ccc(Br)cc1Cl as the compound, how does the inhibition read?
A: The inhibition was 14.6%.

Q: For OCc1nc(CO)n(Cc2ccccc2)n1, which inhibition is on record?
A: Its inhibition is 0.365%.

Q: Cc1ccc(CSc2nnc(-c3cnccn3)n2C)cc1 was tested. Which inhibition did it give?
A: Its inhibition is 20.9%.

Q: For Cc1ccc(-n2c(=O)c(C#N)cc3c(=O)n4ccccc4nc32)cc1C, which inhibition is on record?
A: The inhibition was 73.3% (active).

Q: For COc1ccc(CCn2c(=N)c(C(=O)NCc3ccco3)cc3c(=O)n4cccc(C)c4nc32)cc1, which inhibition is on record?
A: The inhibition was 7.77%.

Q: With CC(C)NC(=O)/C(C#N)=C\c1ccc(N(C)C)c(Br)c1 as the compound, how does the inhibition read?
A: The inhibition was 7.25%.

Q: For O=C(NCc1ccccc1)C1CCCN(S(=O)(=O)c2cccs2)C1 (stereo not given), which inhibition is on record?
A: The inhibition was -1.98%.

Q: CCOc1ccc(C2c3[nH]c4ccccc4c3CCN2Cc2cccn2-c2ncccn2)cc1 (stereo not given) was tested. Which inhibition did it give?
A: The inhibition was 15.4%.

Q: Which inhibition does the source give for COc1ccc(N2CCN(c3ccc([N+](=O)[O-])cc3Cl)CC2)cc1 here?
A: The inhibition was 9.48%.

Q: With COC/C=C/C1=CC2=CC(=O)C(C)(OC(=O)CCC(=O)OC)C(=O)C2=CO1 (stereo not given) as the compound, how does the inhibition read?
A: Its inhibition is 51.9% (active).

Q: Which inhibition does the source give for Cc1ccc2nc(S(=O)(=O)O)[nH]c2c1 here?
A: Its inhibition is -5.86%.

Q: Brc1ccc(CSc2ccc(-c3ccco3)nn2)cc1 was tested. Which inhibition did it give?
A: The inhibition was 22.4%.

Q: For CCCc1cc(=O)oc2c(C)c(O)c(CN3CCCCC3)cc12, which inhibition is on record?
A: Its inhibition is 31%.

Q: With Cc1sc2c(c1C)c(=O)n(-c1ccccc1)c(=O)n2CC(=O)NCC1CCCO1 (stereo not given) as the compound, how does the inhibition read?
A: The inhibition was -19.9%.

Q: Which inhibition does the source give for Cc1ccc(/C=C/C(=O)Nc2ccc([N+](=O)[O-])c(NC(=O)/C=C/c3ccc(C)o3)c2)o1 here?
A: Its inhibition is 79.2% (active).

Q: How did the inhibition turn out when C=CCOc1c2ccc(C(=O)N(CC)c3ccc(OC)cc3)cc2nn1C was run?
A: Its inhibition is -0.652%.

Q: For CCOc1cccc(/C=N/N2C(=O)CSC2=S)c1O, which inhibition is on record?
A: Its inhibition is -22.8%.

Q: Which inhibition does the source give for CCOc1ccc(-c2nc(N)ncc2-c2ccccc2OC)c(O)c1 here?
A: The inhibition was 75.3% (active).

Q: Cc1cccc(N2CCN(C(=O)CN(C)S(=O)(=O)c3ccc4c(c3)CCC(=O)N4)CC2)c1C was tested. Which inhibition did it give?
A: Its inhibition is 0.348%.

Q: With O=C(CN1CCN(c2ccc(O)cc2)CC1)Nc1cc(S(=O)(=O)N2CCOCC2)ccc1Cl as the compound, how does the inhibition read?
A: The inhibition was 12.6%.

Q: For O=C(Cc1c(O)c2ccccc2[nH]c1=O)NCc1ccccc1, which inhibition is on record?
A: The inhibition was 2.47%.

Q: For CC(C)Cc1nn2c(=O)cc(O)nc2s1, which inhibition is on record?
A: Its inhibition is 1.45%.

Q: With Cc1cc(CNC(=O)c2cccc([N+](=O)[O-])c2)c2ccccc2n1 as the compound, how does the inhibition read?
A: Its inhibition is 20.7%.

Q: Which inhibition does the source give for CC1=NN(/C(=N\c2nnc(C)s2)Nc2ccccc2)[C@H](c2ccc(C)cc2)S1 here?
A: Its inhibition is -3.06%.

Q: Which inhibition does the source give for Cc1ncc(CC(=O)n2cc(C(=O)c3cc(Cl)ccc3O)cn2)s1 here?
A: The inhibition was 78.7% (active).

Q: N/C(=N\S(=O)(=O)c1cc(C(F)(F)F)cc(C(F)(F)F)c1)c1cccs1 was tested. Which inhibition did it give?
A: The inhibition was -0.264%.

Q: CN(CC(=O)Nc1cccc(F)c1)CC(=O)Nc1cccc([N+](=O)[O-])c1 was tested. Which inhibition did it give?
A: Its inhibition is 64.6% (active).

Q: COc1ccc(-c2cc(C(=O)NCCCn3ccnc3)no2)cc1 was tested. Which inhibition did it give?
A: Its inhibition is -9.96%.

Q: Which inhibition does the source give for Cc1ccc2nc(-c3ccccc3)cc(C(=O)O)c2c1 here?
A: The inhibition was 3.19%.

Q: With COc1ccc(Cl)cc1S(=O)(=O)N1CCC(O)(c2ccc(Cl)cc2)CC1 as the compound, how does the inhibition read?
A: The inhibition was 3.69%.

Q: How did the inhibition turn out when O=C(COC(=O)c1ccccc1C(=O)N1CCN(c2ccccc2)CC1)NCc1ccccc1 was run?
A: Its inhibition is -5.15%.

Q: Which inhibition does the source give for COC(=O)C1=CN(Cc2ccc(OC)c(OC)c2)C=C(C(=O)OC)C1c1cccs1 here?
A: Its inhibition is 79.3% (active).

Q: Which inhibition does the source give for Cc1cccn2c(=O)c3cc(C#N)c(=O)n(CCCN4CCOCC4)c3nc12 here?
A: Its inhibition is 178% (active).

Q: O=C(COC(=O)CSc1nnc(-c2ccc(Cl)cc2)o1)Nc1cc(Cl)cc(Cl)c1 was tested. Which inhibition did it give?
A: Its inhibition is 3.81%.

Q: For C=CCSc1nc(Cc2ccc(Cl)cc2)nc2ccccc12, which inhibition is on record?
A: The inhibition was -0.392%.

Q: With NC(=O)C[C@@H]1NC(=O)CNC(=O)c2cc([N+](=O)[O-])cc(I)c2NCCC(C(N)=O)NC1=O (stereo not given in full) as the compound, how does the inhibition read?
A: Its inhibition is -7.95%.

Q: With O=C(NC1CCCCCC1)c1cccnc1Sc1ccc(Cl)cc1 as the compound, how does the inhibition read?
A: The inhibition was 2.04%.

Q: How did the inhibition turn out when CC(C)Oc1ccc(C(=O)NC(C)(C)CO)cc1 was run?
A: The inhibition was 4.72%.

Q: With COc1ccc2oc(=O)c(C(=O)O)cc2c1 as the compound, how does the inhibition read?
A: Its inhibition is -0.521%.

Q: With COc1ccccc1C(=O)Oc1ccc(N2C(=O)CCC2=O)cc1 as the compound, how does the inhibition read?
A: Its inhibition is 1.47%.

Q: How did the inhibition turn out when O=C(COc1ccc([N+](=O)[O-])cc1)Nc1ccc(N2CCCC2)cc1 was run?
A: Its inhibition is 1.04%.
